Screens deposited in PubChem by National Center for Advancing Translational Sciences (NCATS).
HEK cytotox – Cytotoxic Profiling in HEK 293 Cell Line of Diverse Libraries Using Quantitative High-Throughput Screening | HEK 293 viability, ATP luminescence (CellTiter-Glo), 48-72 h | Potency, µM (top dose mostly 115 µM), for inactives: top-dose activity change, negative = cytotoxicity, actives largely listed as inhibitors | hit rate 6.6% among 94,000 | AID 1345083, 2018; also: % is scaled to controls: 0 for no effect and ±100 for the full control effect; nearly all actives have a fitted effect of over 60% in size
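Cells seeded first (HEK 293, 250 cells/well), then compound added by pintool. Incubation ran 48 or 72 hr at 37 degree Celsius. CellTiter-Glo was added and luminescence imaged after 10 min at room temperature.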
FLuc inh-1 – Firefly luciferase inhibition profiling of diverse chemical library using quantitative high-throughput screening. purified P. pyralis luciferase, luminescence, biochemical. Potency, µM (titrated, usually from 115 µM), actives largely listed as inhibitors. hit rate 2.5% among 76,000. AID 1347043, 2019; also: % is scaled to controls: 0 for no effect and ±100 for the full control effect; nearly all actives have a fitted effect of over 65% in size
Target sequence (P08659 whole entry, looked up): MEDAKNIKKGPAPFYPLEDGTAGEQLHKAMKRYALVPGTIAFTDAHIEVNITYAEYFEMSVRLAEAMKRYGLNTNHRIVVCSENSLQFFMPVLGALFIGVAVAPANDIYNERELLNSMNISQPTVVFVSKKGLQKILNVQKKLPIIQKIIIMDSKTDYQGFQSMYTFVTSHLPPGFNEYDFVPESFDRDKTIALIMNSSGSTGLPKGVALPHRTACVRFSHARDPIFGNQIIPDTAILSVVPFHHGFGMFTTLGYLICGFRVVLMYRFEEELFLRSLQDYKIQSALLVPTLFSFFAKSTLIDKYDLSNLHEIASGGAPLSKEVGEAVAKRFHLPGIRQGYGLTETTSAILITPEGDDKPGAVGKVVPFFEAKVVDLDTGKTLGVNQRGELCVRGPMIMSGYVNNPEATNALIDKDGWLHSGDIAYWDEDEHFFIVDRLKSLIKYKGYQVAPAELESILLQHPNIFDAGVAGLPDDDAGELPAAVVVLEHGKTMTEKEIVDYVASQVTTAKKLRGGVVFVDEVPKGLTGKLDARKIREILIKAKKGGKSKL
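Purified P. pyralis luciferase (10nM final) in 50mM Tris acetate pH 7.5, 10mM Mg acetate, 0.01% Tween-20, 0.05% BSA with 10uM D-luciferin and 10uM ATP. Compounds titrated qHTS. Luminescence imaged on CCD.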
NIH3T3 tox – Cytotoxic Profiling in NIH 3T3 Cell Line of Diverse Libraries Using Quantitative High-Throughput Screening | Potency, µM (titrated, usually from 96.7 µM), for inactives: at the top dose activity change, negative = cytotoxicity, hits mostly inhibitors | NIH 3T3 viability, CellTiter-Glo ATP luminescence, 48-72 h | hit rate 4.3% among 94,000; also: % is scaled to controls: 0 for no effect and ±100 for the full control effect; nearly all actives have a fitted effect of over 55% in size
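Cytotoxicity is measured as loss of cellular ATP: NIH 3T3 cells (400/well) are exposed to compound for 48 or 72 hr at 37 °C, then CellTiter-Glo luminescence is imaged after 10 min at room temperature.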
hNpr1 antagonist – Natriuretic polypeptide receptor (hNpr1) antagonism - Primary qHTS | HEK293 hNpr1 GloSensor cGMP, ANP-stimulated luminescence | Potency, µM (series often up to 46.3 µM), inactives show at the top dose activity change, negative = inhibition, hits mostly inhibitors | hit rate 1.6% among 76,000; calls by dose curve; also: % is scaled to controls: 0 for no effect and ±100 for the full control effect; nearly all actives have a fitted effect of over 60% in size
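HEK293 cells stably expressing human Npr1 and cGMP GloSensor pGS-40F, loaded 2 h with 2% GloSensor reagent, given compound 30 min at room temperature. Luminescence read before and 20 min after 0.1 nM hNppA.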
FLuc SDR -ATP – Firefly luciferase (FLuc-C-HiBiT) SDR gain of signal screen - without ATP. hit rate 7.8% among 1,300. Purified FLuc-C-HiBiT, Nano-Glo HiBiT luminescence, no ATP. Potency, µM (top dose mostly 32.7 µM), inactives show at the top dose activation (signal gain), usual class: activators. AID 1963318, 2024. shares compounds with FLuc inh-1; also: nearly all actives have a fitted effect of over 55% in size
FLuc SDR ATP – Firefly luciferase (FLuc-C-HiBiT) SDR gain of signal screen - plus ATP. shares compounds with FLuc inh-1. purified FLuc-C-HiBiT + ATP, HiBiT complementation luminescence. Potency, µM (doses to about 32.7 µM), for inactives: at the highest dose activation (gain of signal), actives largely listed as activators. hit rate 8.7% among 1,300;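 also: signal reports ligand binding via conformational change of the enzyme rather than luciferase catalysis; % of control where 0% means no effect; nearly all actives have a fitted effect of over 55% in size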
FLuc inh-2 – Firefly luciferase (FLuc-C-HiBiT) enzymatic inhibition screen - Functional assay. shares compounds with FLuc inh-1. purified FLuc-C-HiBiT enzyme, luciferin luminescence. Potency, µM (top dose mostly 32.7 µM), without a hit: at the highest dose activity change, negative = inhibition, most hits filed as inhibitors. hit rate 42% among 1,300. AID 1963320, 2024; also: % is scaled to controls: 0 for no effect and ±100 for the full control effect; nearly all actives have a fitted effect of over 70% in size
* hit, by the source's call; [ ] = remark or other dose. This is a sample that favours compounds with a hit; in the whole collection about 11% have one here. Unless noted, calls follow the shape of the dose curve; as a rule, active = well fitted curve in the direction sought with a large enough effect; inconclusive = small, poorly fitted or top-dose-only effect, or another doubt; inactive = no such curve, though single readings can be large; an effect the other way counts as inactive or inconclusive. Potency is read from the fitted curve at half-maximal effect.

`O=C(Nc1ccccc1)c1nc2c(o1)CCN(Cc1ccc(F)cc1)CC2` gave HEK cytotox inconclusive, FLuc inh-1 8.9µM*, NIH3T3 tox inconclusive, hNpr1 antagonist 18µM*, FLuc SDR -ATP 20%[49.3 µM], FLuc SDR ATP 17%[49.3 µM] and FLuc inh-2 inconclusive.
`O=C(Cc1ccccc1)NC1CCN(CCn2nc3n(c2=O)CCCC3)C1` (stereo unspecified) gave HEK cytotox 2% and NIH3T3 tox inactive.
CNC(=O)c1cc(C2CC2)nc2onc(C3CCN(C(=O)c4ccccc4Cl)C3)c12 (stereo unspecified) was read as HEK cytotox -29% and NIH3T3 tox -20%.
Screening COC(=O)N1CCCN(c2ccc3nnc(C4CC4)n3n2)CC1 returned HEK cytotox -27%[172 µM] and NIH3T3 tox inconclusive.
Screening O=S(=O)(Cc1ccccc1)N1CCCC1Cc1noc(-c2cnccn2)n1 (stereo unspecified) returned HEK cytotox inactive and NIH3T3 tox 1%.
Screening CCOC(=O)C(Cc1cccc(N2CC(Oc3ccccc3Cl)C2)c1F)OC (stereo unspecified) returned HEK cytotox inconclusive and NIH3T3 tox -29%.
OC1(CN2CCCN(c3nc4ccccc4s3)CC2)CNCCOC1 (stereo unspecified) was read as HEK cytotox inconclusive, FLuc inh-1 13µM*, NIH3T3 tox inconclusive, hNpr1 antagonist 2%, FLuc SDR -ATP 17%, FLuc SDR ATP 14% and FLuc inh-2 -7%.
Screening Fc1ccc(CN2CC(N3CCc4ccccc43)C2)cc1 returned HEK cytotox -16%[172 µM] and NIH3T3 tox -10%[138 µM].
For Oc1cc(-c2nc3ccccc3s2)cc2c1OCCN(Cc1cccn1-c1nccs1)C2 the results were FLuc SDR -ATP 16%, FLuc SDR ATP 9% and FLuc inh-2 -5%.
For O=C1N(CC2CC2)CCOC12CCN([S+](=O)([O-])c1ccccc1)CC2 the results were HEK cytotox -17%[172 µM], FLuc inh-1 inactive, NIH3T3 tox inconclusive and hNpr1 antagonist -2%[70.6 µM].
Cc1cccc(NC(=O)c2ccc(-c3ccccc3)s2)c1 was read as FLuc SDR -ATP 25%, FLuc SDR ATP 17% and FLuc inh-2 2.8µM*.
For COCCNC(=O)C1(C)CCc2cnc(Nc3cccc(OC)c3)nc21 (stereo unspecified) the results were HEK cytotox inconclusive, FLuc inh-1 inactive, NIH3T3 tox inconclusive and hNpr1 antagonist 1%[70.6 µM].
O=C(Nc1ccc(-c2nnc3n2CCCC3)cc1)c1cccc(F)c1 was read as HEK cytotox -13%, FLuc inh-1 inactive, NIH3T3 tox -9% and hNpr1 antagonist -2%.
`CNC(=O)c1cc(C2CC2)nc2c1c(C1CCCN1[S+](=O)([O-])c1c(C)noc1C)nn2C` (stereo unspecified) gave HEK cytotox -30% and NIH3T3 tox inconclusive.
O=C(CSc1nnc2ccccn12)Nc1cccc(-c2nc3ccccc3s2)c1 was read as FLuc SDR -ATP 13%, FLuc SDR ATP 9% and FLuc inh-2 -7%.
For COc1ccc(C(=O)NCCC2CCN(C(=O)Nc3cc(F)cc(F)c3)CC2)cc1 the results were HEK cytotox inconclusive, FLuc inh-1 6.3µM*, NIH3T3 tox -30%, hNpr1 antagonist -26%, FLuc SDR -ATP inconclusive, FLuc SDR ATP 15% and FLuc inh-2 inconclusive.
Screening COCCCn1c(=O)c(C(=O)N2CCN(C(=O)c3ccc(OC)cc3)CC2)nc2cccnc21 returned HEK cytotox -1% and NIH3T3 tox -18%.
COCc1nc2nc(-c3ccccc3)c(-c3ccc(O)c(F)c3)cc2n1C was read as HEK cytotox inconclusive, FLuc inh-1 inconclusive, NIH3T3 tox inconclusive and hNpr1 antagonist -26%[70.6 µM].
For CSc1ccc(-c2cccc(CN3CCC(NC(=O)NC4CCCC4)CC3)c2)cc1 the results were HEK cytotox -9% and NIH3T3 tox -17%.
For Clc1ccc(-c2nc(-c3ccccn3)no2)cc1Cl the results were FLuc SDR -ATP inconclusive, FLuc SDR ATP inconclusive and FLuc inh-2 5.6µM*.
For CCOC(=O)C1=CN(CC(=O)Nc2ccc(C)cc2)S(=O)(=O)N=C1C the results were HEK cytotox inconclusive, FLuc inh-1 inactive, NIH3T3 tox -14% and hNpr1 antagonist 6%.
`CN1C[C@@H]2CCCN3CCC[C@@H]([C@H]23)[C@H]1CCCC(=O)NCCCN1CCc2ccccc2C1` gave HEK cytotox inconclusive, FLuc inh-1 inactive, NIH3T3 tox inconclusive and hNpr1 antagonist -5%.
For Cc1ccc(-c2cc(N3CCC(CNC(=O)c4ccc5nc[nH]c5c4)CC3)n[nH]2)cc1 the results were HEK cytotox inconclusive, FLuc inh-1 14µM*, NIH3T3 tox inconclusive, hNpr1 antagonist -25%, FLuc SDR -ATP 20%, FLuc SDR ATP 15% and FLuc inh-2 inconclusive.
C[S+](=O)([O-])CCn1ncc2cc(OCc3cccc(-c4ccccc4O)c3)ccc21 was read as HEK cytotox 35µM*, FLuc inh-1 4µM*, NIH3T3 tox inconclusive, hNpr1 antagonist 32µM*, FLuc SDR -ATP 19%[49.3 µM], FLuc SDR ATP 16%[49.3 µM] and FLuc inh-2 14µM*.
`CN(C)c1ccc(-c2ccnc(N[C@H]3CO[C@H]4[C@@H]3OC[C@H]4OC(=O)NCc3ccccc3)n2)cc1` gave HEK cytotox inconclusive, FLuc inh-1 inactive, NIH3T3 tox -20% and hNpr1 antagonist -4%.
For Cc1noc(C)c1[S+](=O)([O-])N1CCc2nc(C(C)C)nc(-c3ccc(Cl)cc3)c2C1 the results were HEK cytotox inconclusive, FLuc inh-1 inactive, NIH3T3 tox -21% and hNpr1 antagonist -23%.
COc1ccc(-c2nc(C(C)C)nc3c2CCN(C(=O)Cc2ccc(F)cc2)CC3)cc1 was read as HEK cytotox inconclusive, FLuc inh-1 inactive, NIH3T3 tox inconclusive and hNpr1 antagonist 9%.
